The panel holds about 83,000 compounds, 20% with a hit somewhere; the sample as a whole holds those more often.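 Values shown are percent growth following 48 h exposure of cells in 96-well plates to a single concentration of compound; below 10 was considered active.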 Values without a mark were called inactive.
System: HL-60(TB) leukemia
Test: NCI-60 one-dose screen, 48 h (100 = growth as untreated, 0 = no growth, -100 = all killed)
Details: 10 µM unless noted

| Compound | growth |
| --- | --- |
| CCCSc1nc(NCCc2c[nH]c3ccccc23)c(C#N)c(-c2ccc(OC)cc2)n1 | 40.7% |
| O=C1N/C(=N\c2nccs2)S/C1=C\c1cccs1 | 25.1% |
| Cc1cccc(-c2ccccc2Oc2ccc3nnc(Cl)n3n2)c1 | 108% |
| CCN1CCN(Cc2ccc(C(=O)Nc3cccc(-c4cn(-c5ccc6oc(=O)ccc6c5)nn4)c3)cc2C(F)(F)F)CC1 | 27.7% |
| NS(=O)(=O)c1ccc(N=Nc2c(O)n(CC(=O)Nc3ccccc3Cl)c3ccccc23)cc1 | 45.8% |

Source: PubChem BioAssay (NCI)
